Assay results reported in the supplement of paper PMC11001985.
Unmarked numbers belong to inactive results.

The molecules below were run against ACLY (lysine site: K991) (UniProt P53396) (assay: lysine labeling ratio R10:1 (500 µM / 50 µM probe), SILAC-ABPP in living cells; higher = lower intrinsic lysine reactivity toward the probe, active = 2 or less). Conditions: HeLa; probe concentrations 500 vs 50 µM.
Procedure: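 Living HeLa cells (SILAC light/heavy) in PBS at room temperature were labeled with 50 µM versus 500 µM of the lysine-reactive, reductant-cleavable probe OPA-S-S-alkyne (SILAC labeling time not stated). Probe-modified peptides were CuAAC-biotinylated, captured on neutravidin and eluted with DTT/IAA, then quantified by LC-MS/MS. R = median peptide ratio per lysine (500/50 µM), combined over 3 forward and 3 reverse SILAC replicates. Ratios are capped at 20; R < 2 = hyper-reactive.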

Chain of ACLY (lysine site: K991) (P53396 whole entry): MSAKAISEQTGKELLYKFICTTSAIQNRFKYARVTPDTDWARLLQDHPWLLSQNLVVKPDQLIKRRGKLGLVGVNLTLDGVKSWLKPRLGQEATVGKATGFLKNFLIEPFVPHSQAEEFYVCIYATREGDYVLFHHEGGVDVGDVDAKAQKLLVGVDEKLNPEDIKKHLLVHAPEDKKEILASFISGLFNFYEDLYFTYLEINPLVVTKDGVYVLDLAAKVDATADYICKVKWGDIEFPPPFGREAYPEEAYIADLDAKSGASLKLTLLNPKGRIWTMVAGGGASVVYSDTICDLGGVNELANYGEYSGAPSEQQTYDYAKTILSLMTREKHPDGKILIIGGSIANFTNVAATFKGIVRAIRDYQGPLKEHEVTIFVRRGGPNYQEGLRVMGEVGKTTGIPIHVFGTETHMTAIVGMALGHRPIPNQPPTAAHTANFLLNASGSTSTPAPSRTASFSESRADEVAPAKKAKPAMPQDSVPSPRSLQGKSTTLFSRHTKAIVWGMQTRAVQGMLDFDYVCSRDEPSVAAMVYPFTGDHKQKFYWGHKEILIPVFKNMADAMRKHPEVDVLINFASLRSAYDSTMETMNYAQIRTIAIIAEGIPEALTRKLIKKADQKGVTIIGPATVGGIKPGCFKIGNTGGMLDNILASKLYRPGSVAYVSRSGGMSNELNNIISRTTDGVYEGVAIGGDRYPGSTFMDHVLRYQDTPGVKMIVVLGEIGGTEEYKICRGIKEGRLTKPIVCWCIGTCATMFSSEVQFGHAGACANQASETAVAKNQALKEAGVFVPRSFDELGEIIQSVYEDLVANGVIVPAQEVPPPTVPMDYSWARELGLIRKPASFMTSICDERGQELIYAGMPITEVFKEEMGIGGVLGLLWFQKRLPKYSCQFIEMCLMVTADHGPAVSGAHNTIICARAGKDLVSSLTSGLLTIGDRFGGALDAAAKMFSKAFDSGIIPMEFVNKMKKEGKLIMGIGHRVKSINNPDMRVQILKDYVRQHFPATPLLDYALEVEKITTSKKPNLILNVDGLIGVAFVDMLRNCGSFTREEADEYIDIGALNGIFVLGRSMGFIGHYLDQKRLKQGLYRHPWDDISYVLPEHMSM

SMILES	lysine labeling ratio R10:1
C#CCNC(=O)CCSSCCC(=O)NCCc1ccc(C=O)c(C=O)c1	2.27
